{
  "source": "the supplement of paper PMC10681739",
  "note": "Whole data set: some 4,000 sequences, median “arbitrary fluorescence units” near 830, cut for the highest 2% near 6,500. Shown is part of a subset that was picked to be rich in the highest values.",
  "data": [
    {"target": "RUNX1 (UniProt Q01196)", "sequence (Q01196 whole entry)": "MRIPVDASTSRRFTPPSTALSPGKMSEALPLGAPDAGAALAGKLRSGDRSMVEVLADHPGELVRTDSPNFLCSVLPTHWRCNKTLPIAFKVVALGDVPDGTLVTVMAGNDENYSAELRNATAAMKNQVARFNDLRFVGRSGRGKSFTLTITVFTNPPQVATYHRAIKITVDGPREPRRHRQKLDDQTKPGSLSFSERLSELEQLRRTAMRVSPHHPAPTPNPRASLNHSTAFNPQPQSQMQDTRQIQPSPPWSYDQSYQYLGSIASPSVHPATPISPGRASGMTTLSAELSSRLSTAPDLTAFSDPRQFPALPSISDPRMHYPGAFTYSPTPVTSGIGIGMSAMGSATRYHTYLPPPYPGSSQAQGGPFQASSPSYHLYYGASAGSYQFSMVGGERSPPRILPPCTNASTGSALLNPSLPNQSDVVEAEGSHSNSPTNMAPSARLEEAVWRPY", "test": "RUNX1 binding intensity (PBM fluorescence), RUNX1 alone (arbitrary fluorescence units); higher = stronger binding", "conditions": "RUNX1 concentration 2 nM; ETS1 concentration 0 nM", "procedure": "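gcPBM on 36-bp genomic-derived probes (partner site mutated) containing one RUNX1 site and no ETS1 site. Recombinant human RUNX1 (2 nM) was incubated alone or with ETS1 (25 nM) and detected by anti-RUNX1 antibody fluorescence. Values are medians over 4 replicate spots (not normalised). The probes sit in constant array flanks that are not printed.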", "values": [
      {"sequence": "GGCTTACGGCGGGGTACCCTCCTCTGTGGGCGGGGC", "RUNX1 binding intensity": 715},
      {"sequence": "AGCGCCACCGCAGTGATGCAAGTCGGCAGTTGTAGT", "RUNX1 binding intensity": 926},
      {"sequence": "TGGCCCCGGGGCCCCACAACGGCTTCATGTGTCCCG", "RUNX1 binding intensity": 693},
      {"sequence": "TGGGGTGTCCGAGCCGCCCCCGAACCGCGCACCCGA", "RUNX1 binding intensity": 796},
      {"sequence": "CAGGCTGCTGTGGCTACTGCAGCACTGCCTCCCGCT", "RUNX1 binding intensity": 741},
      {"sequence": "CGGCCCCCGGGGTGGTTAGCGCTTACGGGGTCGAAG", "RUNX1 binding intensity": 714},
      {"sequence": "CGAGTCAGCAAATCACAGCTCTGCGGGTGGGCTCCT", "RUNX1 binding intensity": 739},
      {"sequence": "GTAGGGGAGGGACCGCAGGGAGGCGGCAGTCCTTGT", "RUNX1 binding intensity": 931},
      {"sequence": "GAGGCGTTGCCGCCTCCTTTTCGCGGTTGCCTTCTC", "RUNX1 binding intensity": 988},
      {"sequence": "TACGACTTCAAGGCGGTCAACATCCAGGGCAAACTG", "RUNX1 binding intensity": 730},
      {"sequence": "CTCATAACCGCTAACTCAACCTCTAACATTTGCTGT", "RUNX1 binding intensity": 3220},
      {"sequence": "CACTTGGTCTTGCTGCCCTTGTGGCCCTAACACCCT", "RUNX1 binding intensity": 841},
      {"sequence": "CTCGGGATTTGTGGTCCACCCGGCTGAACTCGCGGC", "RUNX1 binding intensity": 788},
      {"sequence": "ACTCTGCGGCCCAGCTGCTTCTGTGCACAGGCAATA", "RUNX1 binding intensity": 791},
      {"sequence": "GACTCGCTCTGCGGCCCCACGCAGGGAGCCTCCTTG", "RUNX1 binding intensity": 905},
      {"sequence": "ACGTCATCCCGCAGGGCTGGCGCGCCCGGCGCAGTC", "RUNX1 binding intensity": 779},
      {"sequence": "ACACCTCAGCAAGTGGCAGAGACCACAACAAGTCAG", "RUNX1 binding intensity": 952},
      {"sequence": "GACAACCTACCACAGCCTTCCTTTCGGGCGCTCAGG", "RUNX1 binding intensity": 1040},
      {"sequence": "GACATGTGGCTATTTTGGGCAATTGCCTGAGGAGGC", "RUNX1 binding intensity": 720},
      {"sequence": "CTGCCATGAAGGGTTCTGGTTTGAGGTCTCCTCTTA", "RUNX1 binding intensity": 741},
      {"sequence": "TGATCAGGCAGGAGAAGCGCAGAGGTGGACCCGCAA", "RUNX1 binding intensity": 751},
      {"sequence": "ACGCCCGCTGACCACACTGGCGACGTCCCTCTCTGT", "RUNX1 binding intensity": 1400},
      {"sequence": "GACAAGCCATGTGGTTGCTGGCAGGCAATCTCAGTC", "RUNX1 binding intensity": 1430},
      {"sequence": "TTGCCGTAACCACTTTATCCACCTCCTTTTTCACGA", "RUNX1 binding intensity": 2720},
      {"sequence": "CTTGTTCTATCTCCTGTTTGTGGTGAGTGACTGTCT", "RUNX1 binding intensity": 1370},
      {"sequence": "TGTTACCACTGTTAGACTAGAGAGCATGCTGTTGTT", "RUNX1 binding intensity": 841},
      {"sequence": "GGTGTTACACCGCAGCCTTCCATGAAGGGGCAGGGG", "RUNX1 binding intensity": 1220},
      {"sequence": "CTGTGGGTTCGGCAGTAAACTCTGACCTCCTATTTA", "RUNX1 binding intensity": 892},
      {"sequence": "GACCACCTCCTTTCTGTGTTTTGTGGTTTCACAACT", "RUNX1 binding intensity": 2680},
      {"sequence": "AAGAAAGGTTCCAGCCTGCGCCCTGCTACCGCGGCG", "RUNX1 binding intensity": 738},
      {"sequence": "TCCACAGCCGGTTTCGGCCGGTTCCCACAAGCCCCT", "RUNX1 binding intensity": 909},
      {"sequence": "CCGAGAAGTGGAACCGCCAGGCGGAGGGGGCGGAGT", "RUNX1 binding intensity": 767},
      {"sequence": "GCTGCGGCGGCGGCGAAGAGACAACCTCCGCTGGAA", "RUNX1 binding intensity": 793},
      {"sequence": "ACTTGACTGCCTGTGGGGTGTGTGGTGTCTGCACTT", "RUNX1 binding intensity": 822},
      {"sequence": "GCTGAGTGCGGGTGGCCTGGGCCGAAGGCTCAGCGG", "RUNX1 binding intensity": 724},
      {"sequence": "TTACAGGGGCCGGGAGTGGCCTGCGGGCGGAGAAGT", "RUNX1 binding intensity": 738},
      {"sequence": "GACCTTCACCCACAAGAACCACCTCCTCTCAGTAAA", "RUNX1 binding intensity": 1950},
      {"sequence": "TGGCTACCCGAAAGGCGCGTTGGCTGCGGCTACGCA", "RUNX1 binding intensity": 733},
      {"sequence": "GAAACCACAACCTACCCCAGCCTTACTTTCGGGCGC", "RUNX1 binding intensity": 3300},
      {"sequence": "ACCTGATGCCGGGGCACCGCCAGATGTGGCCACGAG", "RUNX1 binding intensity": 872},
      {"sequence": "CCCCACATACGGGGGCCGGGGCCGGGCTGTGGGCTT", "RUNX1 binding intensity": 755},
      {"sequence": "GCCGCGGTGCCTGCCGGGACAGCGAGTTCAGCCGGG", "RUNX1 binding intensity": 738},
      {"sequence": "CCCCTTGCCGTTCTCCGAAAGTGCGCGGGTTGGAGC", "RUNX1 binding intensity": 868},
      {"sequence": "GGAGGAAGGCAGCAAAGAAAGAGGTGGTTTCGGCAC", "RUNX1 binding intensity": 783},
      {"sequence": "CCAGCATGTGGGCTCTGAACCTGAAGCAACAGGCTC", "RUNX1 binding intensity": 796},
      {"sequence": "GTGGCGCGGTGGGGCGCGGACCCGAAACTGCCAAGT", "RUNX1 binding intensity": 706},
      {"sequence": "TCGCTTACGGTGTCGGTTACAGACTGTGGTTGCCAT", "RUNX1 binding intensity": 812},
      {"sequence": "TAGGGGGGCGCGGTGAGCCCCGGCGGGAATCGAAGC", "RUNX1 binding intensity": 716},
      {"sequence": "GGCGGGAGAGGAGGCCGGGCGGCCGCAGCTGCCTGT", "RUNX1 binding intensity": 669},
      {"sequence": "ATGCCAAGGGACCTCCCTCCACAACCGCCCCCAGCT", "RUNX1 binding intensity": 930},
      {"sequence": "CTCCTGCGGCGACACGCCTAGCAGACGGCGCAAGGC", "RUNX1 binding intensity": 773},
      {"sequence": "GCCCCTGATAGCGTCCTCACCATCCCCACAGCGCCT", "RUNX1 binding intensity": 1100},
      {"sequence": "TAGGTCTGTGGGTGACGTCTGTTTACTGTGATTGAA", "RUNX1 binding intensity": 842},
      {"sequence": "TCCGCTTCTGTGGTCTGATCTTGCTGGGGCTGAACC", "RUNX1 binding intensity": 1090},
      {"sequence": "AGTTGCATACGCGGTATTGGGCAGGCAATGGCAGGG", "RUNX1 binding intensity": 738},
      {"sequence": "CATTGTGGGCGCTGTAGTCCAGCTGGAACCTGTTTG", "RUNX1 binding intensity": 760},
      {"sequence": "ACAGACAGCAGCCTGAGCTCGTGGTTAGAACACCCT", "RUNX1 binding intensity": 796},
      {"sequence": "TTCTGTGGGGACAATTAGGGTTTCTGGGTTTTCTGA", "RUNX1 binding intensity": 865},
      {"sequence": "CCTAAGTAACCACATTCTCGCTTGCTCCTTCCACAC", "RUNX1 binding intensity": 3680},
      {"sequence": "TGCTTCCCTTCAGTGCCGACAGCGAAAACCGCTGCC", "RUNX1 binding intensity": 795},
      {"sequence": "CAGTCAGACGGGAGCCCGGCTTCTGTGGTGCCTGCC", "RUNX1 binding intensity": 696},
      {"sequence": "AGCTGAGGTCGCGGTGCAGCAGCAGCAAACGTGATA", "RUNX1 binding intensity": 1010},
      {"sequence": "AACTAGTTCGTTCCTTATGCGGCCCAGGGCTCCACC", "RUNX1 binding intensity": 893},
      {"sequence": "CCGGGACCGCGGCTTGGGCTCACGGCCACTGCCGAC", "RUNX1 binding intensity": 703},
      {"sequence": "CCGGGGTAAACCACGACACGACTCCCTGCCGTGTGG", "RUNX1 binding intensity": 886},
      {"sequence": "CATGACCTCCTCGCACAAGAATGCGGGGGTGGGGGT", "RUNX1 binding intensity": 1050},
      {"sequence": "GCAGAAACAGAAAGAGACAGGGCTGACCGCAGCAGG", "RUNX1 binding intensity": 1360},
      {"sequence": "TCCAAGGCGCAAAAAACCCGCCCTAAACCGCACCCC", "RUNX1 binding intensity": 1630},
      {"sequence": "GGTGGACCTGTGGTTTGCAACACAGAAAGAGACTAT", "RUNX1 binding intensity": 1640},
      {"sequence": "TCCCTCCTTGCGCTCTGGTTTTGTGGTTGCTTGCTG", "RUNX1 binding intensity": 1120},
      {"sequence": "CCACACGGCAGGGAGTCGTGTCGTGGTTTACCCCGG", "RUNX1 binding intensity": 752},
      {"sequence": "CAACGCTTGCCGACCGCCAGCAGGAGGTGGTGGGCG", "RUNX1 binding intensity": 755},
      {"sequence": "GTATGGGAGGTGATCTGGCTGCAAACCGCAAGAGAG", "RUNX1 binding intensity": 8250},
      {"sequence": "CTACCGGGAGTGCGGGTCGCGCTTCAGGCGGCGTCC", "RUNX1 binding intensity": 724},
      {"sequence": "GCCGATGAGGAGGTGAGGGCCAACCACACTGCTCAG", "RUNX1 binding intensity": 870},
      {"sequence": "CTGACAGCCTCCGCACAAAGCGCGGTCTATTTCTCC", "RUNX1 binding intensity": 918},
      {"sequence": "CGTTTACTGTCTGGGACTGCGCCCACGCGGTCACGT", "RUNX1 binding intensity": 871},
      {"sequence": "GTAGCCGGGTGTTACGGAGCGCTGCGGGCAAAGCAG", "RUNX1 binding intensity": 671},
      {"sequence": "CTTGTAGTCAGGTGGTTGGGCAGGGTGTTTCTCATG", "RUNX1 binding intensity": 807},
      {"sequence": "CCTCTCTGTGGTTCTGCCTGGAATACGCAAGGCAGG", "RUNX1 binding intensity": 1050},
      {"sequence": "TTGATAGCAAACCACACTCGGCACAGAAAGGAGAAC", "RUNX1 binding intensity": 1020},
      {"sequence": "CACCCCGCCTCTGCGGGACCACTTCAGGCGCCTTCT", "RUNX1 binding intensity": 876},
      {"sequence": "ACGTCTGTTTACTGTGATTGAAACCGCAAGAAGAAG", "RUNX1 binding intensity": 9630},
      {"sequence": "GGCGCCTCTTTGCGCCCCCGCCCACAATCGAGCGCA", "RUNX1 binding intensity": 826},
      {"sequence": "AGACTAGAGGCGGTTGTGTGAGTCAGAAAGAGGGGC", "RUNX1 binding intensity": 724}
    ]}
  ]
}
